We go through eleven molecules from PubChem BioAssay AID1053184 (Broad Institute, 2014).

Entries with a potency or affinity are not part of this list. The source made the active and inactive calls.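 Rule for the calls: active = cell killing, with a fitted half-maximal concentration at or below twice the top valid dose tested; inconclusive = flat curve between 30% and 70% signal loss, or poor fit; inactive = effect in the rising direction, plus the rest.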

The experiment can be described thus: cytotoxicity in A549 cells, dose response, cytotoxicity control, cell-based, cherry-picked samples (AID 1053184). The settings on record: A549 viability, CellTiter-Glo ATP luminescence, 72 h; series mostly up to 26 µM.
For the molecule `N#Cc1cccc(-c2ccc(C3[C@@H]4CN(C(=O)Nc5ccc(C(F)(F)F)cc5)C[C@H]3N4)cc2)c1` (stereo partly specified), the molecule was classed as inactive.

As for `COc1cccc(-c2cccc(-c3nc(C(=O)Nc4ccc(-c5ccccc5)cc4)cc4c3[C@@H](CCO)N(S(=O)C(C)(C)C)C4)c2)c1` (stereo partly specified), the molecule was classed as inactive.

In the case of `COc1ccc2c3c(n(C)c2c1)[C@@H](CO)N(CC1CC1)CC31CN(C(=O)c2ccc3c(c2)OCO3)C1`, the result was inactive.

For `C[C@H](CO)N1C[C@H](C)[C@@H](CN(C)Cc2ccccc2)Oc2c(NC(=O)Cc3cn(C)c4ccccc34)cccc2C1=O`, the call was inactive.

For `C[C@H]1CNC(=O)[C@@H](Cc2ccc(C(F)(F)F)cc2)CCn2nncc2COC1`, the outcome was inactive.

For `CO[C@@H](CN(C)Cc1cc(F)ccc1F)[C@@H](C)CN(C(=O)Nc1ccc(C(F)(F)F)cc1)[C@H](C)CO`, the result was inactive.

Consider `O=S(=O)(c1ccc(F)cc1)N1C[C@@H]2N[C@H](C1)C2c1ccc(/C=C/c2ccccc2)cc1` (stereo partly specified), for which the molecule was called inactive.

For `COc1cc(CN2C[C@@H]3N[C@H](C2)C3c2ccc(-c3ccc(C#N)cc3)cc2)cc(OC)c1` (stereo partly specified), the call was inactive.

As for `CNC[C@@H]1Oc2cc(C#Cc3ccccc3OC)ccc2S(=O)(=O)N([C@H](C)CO)C[C@H]1C`, the call was inactive.

In the case of `CN(C)C(=O)c1cccc(-c2ccc(C3[C@@H]4CN(Cc5ccccc5F)C[C@H]3N4)cc2)c1` (stereo partly specified), the result was inactive.

On to `C/C=C/c1ccc([C@H]2[C@@H](CO)N3C(=O)CN(Cc4ccc(F)cc4)C[C@@H]23)cc1`, for which the molecule was classed as inactive.
